Consider 20 molecules from PubChem BioAssay AID651930 (Southern Research Specialized Biocontainment Screening …, 2012).

Structures are written as SMILES. Values without a mark were called inactive. The source made the active and inactive calls. No rule for the calls is given here.

The assay can be described thus: Vero 76 cell cytotoxicity, dose response, cytotoxicity control for VEEV inhibitor project, set 9 (AID 651930). The following applies: Vero 76 cytotoxicity; series mostly up to 25 µM; viability: at the top concentration.
Consider `CCN1CCN(Cc2nc3c([N+](=O)[O-])cccc3c(=O)n2-c2ccccc2)CC1`, for which the “viability” value was 84.3%. For the molecule `CCN(CC)c1nc(=O)c2cccnc2s1`, the “viability” value was 102% [at 50 µM]. On the same count and under the same terms, under `COc1ccc(-n2c(CN3CCNCC3)nc3ccc([N+](=O)[O-])cc3c2=O)cc1` stands 85.9%. In the case of `CCN1CCN(Cc2nc3ccc([N+](=O)[O-])cc3c(=O)n2-c2ccccc2F)CC1`, the result was inactive.

Consider `COc1ccc(NC(=O)c2cc([N+](=O)[O-])ccc2N=C2CN(C)CCN2C)cc1`, for which the viability was 90.4% [at 5 µM]. On the same count and under the same terms, under `CCN1CCN(C)CC1=Nc1ccc([N+](=O)[O-])cc1C(=O)Nc1ccccc1` stands 93.7% [at 50 µM]; under `CCN1CCN(Cc2nc3ccc(C#N)cc3c(=O)n2-c2ccccc2)CC1`, 87.5%. Same read-out and setting: under `CCN1CCN(Cc2nc3ncc([N+](=O)[O-])cc3c(=O)n2-c2ccccc2)CC1` stands 101%; under `CNCCCN(C)Cc1nc2ccc([N+](=O)[O-])cc2c(=O)n1-c1ccccc1`, 102% [at 50 µM]. On the same count and under the same terms, under `CN(C)c1cccc(-n2c(CN3CCNCC3)nc3ccc([N+](=O)[O-])cc3c2=O)c1` stands 99.6%; under `O=c1c2cc([N+](=O)[O-])ccc2nc(C2CCNCC2)n1-c1ccccc1`, 82.6%. Regarding `CCN1CCN(Cc2nc3ccc([N+](=O)[O-])cc3c(=O)n2-c2ccccc2)CC1`, the “viability” value is 96.5%. In the case of `CCN1CCN(Cc2nc3ccc(-c4cccnc4)cc3c(=O)n2-c2ccccc2)CC1`, the “viability” value is 87.1%.

Consider `O=c1nc(Nc2ccc(OCc3ccccc3)cc2)sc2ncccc12`, for which the “viability” value was 86.4% [at 50 µM]. On the same count and under the same terms, under `O=c1nc(Nc2cccc(OCc3ccccc3)c2)sc2ncccc12` stands 73.5%; under `O=c1nc(Nc2ccc(OCc3ccccc3)cc2)sc2ncc(F)cc12`, 86.1%; under `CCN1CCN(C(c2nc3ncc([N+](=O)[O-])cc3c(=O)n2-c2ccccc2)C(c2nc3ncc([N+](=O)[O-])cc3c(=O)n2-c2ccccc2)N2CCN(CC)CC2)CC1` (stereo not given), 95.6%. Regarding `O=c1c2cc([N+](=O)[O-])ccc2nc(CN2CCNCC2)n1-c1ccccc1F`, the “viability” value was 102%.

Turning to `CCN1CCN(Cc2nc3ncccc3c(=O)n2-c2ccccc2)CC1`, the “viability” value is 94.2%. In the case of `CN1CCN(C)C(=Nc2cc(Cl)c(C#N)cc2C(=O)Nc2ccccc2)C1`, the “viability” value is 84.8% [at 50 µM].

For orientation: viability means a read-out of living cells in per cent, often relative to untreated cells.
